Compound activity from PubChem.
An excerpt weighted towards active compounds, which were near 9.6% of everything screened.
Insulin prom up – insulin promoter activators in MIN6 cells, imaging, high-content screening, mouse beta cells; MIN6 insulin promoter-GFP reporter; active compounds read high; z-score at 5 µM; hit rate 0.3% among 190,000; AID 1625, 2009;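 active means z-score above 3 at 5 µM with at least 500 cells counted in the well; inconclusive means wells under 500 cells, flagged as cytotoxic or low count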
bCat KO growth – primary screen for growth suppressors in beta-catenin knockout HCT116 cells (colon tumor, human); viability, % at 10 µM; hit rate 1.5% among 140,000; HCT116 beta-catenin knockout viability, CellTiter-Glo, 60 h; active compounds read low;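 active means viability at or under a set limit, the compound median less 4 SD, cut at about 6% in these data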
PTEN del growth – growth suppression of PTEN-null HCT116, primary screen, cell-based, CellTiter-Glo; HCT116 PTEN-null viability, 60 h; active compounds read low; viability, % at 10 µM; hit rate 1.2% among 140,000; AID 827, 2007;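 active means viability at or below a set limit, 4 SD under the median of all tested compounds, cut at about 3.7% in these data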;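 further: PTEN knockout HCT116 line with beta catenin targeted HCT116 as companion control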
Insulin prom inh – inhibitors of insulin promoter-driven GFP, primary screen, imaging, TRM-6 cells (human fetal islet line), eGFP reporter, cell count | inhibition, % at 2 µM | reporter expression induced with tamoxifen | hit rate 0.9% among 130,000;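 active means inhibition above the mean plus 3 SD, with well images judged a real hit on visual review, cut at about 60% in these data, passing the limit was not always enough; inconclusive means inhibition over the cutoff but images rejected on review; inactive means inhibition not above the cutoff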
L major viab – Leishmania major promastigote growth inhibition, primary screen | Leishmania major promastigotes, resazurin fluorescence viability | inhibition, % at 10 µM | hit rate 9% among 200,000; in the data active means inhibition above about 50%;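 further: promastigotes grown with compound for 44 hours at 28 °C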
Autophagy HCS – autophagy modulators in MEF cells, primary screen, imaging, high-content, MEF GFP-LC3 | hit rate 0.98% among 190,000 | MEF GFP-LC3 puncta imaging; test concentration mostly 10 µM | calls only at 10 µM (by protocol);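 active means percentage of spot-positive cells more than 3 SD above its plate mean, without a fluorescence outlier flag or 80% toxicity; inconclusive means no clear call, values can overlap the other calls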
Numbers stand for hits; - = inactive; ? = inconclusive; . = not tested or not shown; + = active, no number.

SMILES	Insulin prom up	bCat KO growth	PTEN del growth	Insulin prom inh	L major viab	Autophagy HCS
Cc1cccc(CN2CCN(C(=O)CCl)CC2)c1	-	-	-	.	100	-
O=[N+]([O-])c1cc(/C=N/O)ccc1Sc1ccccc1	-	-	-	-	77.8	-
Cc1c(Cl)c([N+](=O)[O-])nn1CCCC(=O)N(Cc1ccccc1)Cc1ccccc1	-	-	-	-	-	-
Cc1ccc(OCCOCCNC(C)(C)C)c([N+](=O)[O-])c1	-	-	-	-	92	-
COc1cc(NC(=O)COC(=O)CNC(=O)c2cc(C)cc(C)c2)c(C)cc1[N+](=O)[O-]	-	-	-	-	-	-
Cc1ccc(C2=CSC3=NCCN23)c(C)c1	-	-	-	.	-	-
O=C(O)c1ccc(S(=O)(=O)c2ccc3c(c2)C(=O)N(NC(=O)c2ccncc2)C3=O)cc1	-	.	.	.	.	.
CC(C)(C)c1cc[n+](C2=C([O-])c3ccccc3C(=O)/C2=N\S(=O)(=O)c2ccccc2)cc1	-	.	.	.	.	.
CC1CC(C)CN(C(=O)/C(=C\c2ccccc2)c2ccccc2)C1 (centres undefined)	-	-	-	-	95.9	-
CCOC(=O)CSc1nc2cc(OC)ccc2cc1C#N	-	-	-	94	-	-
COc1cc(/C=N/N=C(N)N)ccc1OCc1ccccc1Cl	-	.	.	.	100.5	-
CCOc1ccc(/C=C(/NC(=O)c2ccccc2Cl)C(=O)O)cc1	.	.	.	-	-	-
CC(C)(C)c1ccc(C(=O)Nc2ccc(NC(=O)c3ccco3)cc2)cc1	-	-	-	-	-	-
CCOC(=O)c1c(-c2ccc(C)o2)csc1NC(=O)CSc1nnnn1-c1ccccc1	-	-	-	-	-	-
Cc1ccc(CO/N=C/c2c(O)cc(C)oc2=O)cc1	-	.	.	-	-	-
CCNc1nc(NCC)nc(N/N=C/c2ccc(Br)cc2)n1	-	.	.	.	50	-
O=C(Nc1cccc2ccccc12)C12CC3CC(C1)CC(n1cnc([N+](=O)[O-])n1)(C3)C2	-	-	-	-	73	-
CC(=O)Nc1cccc(-c2nc3ccccc3s2)c1	-	.	.	.	-	-
Cc1ccc(C2N(c3ccccc3)C(=O)N3CCCN23)cc1 (centres undefined)	-	.	.	-	-	-
CC1(C)Cc2cccc(C(=O)Nc3ccc(Cl)cc3)c2O1	-	.	.	.	.	.
Cc1cc(C)c(S(=O)(=O)N(C2=NCCS2)S(=O)(=O)c2c(C)cc(C)cc2C)c(C)c1	.	-	-	-	98	-
COc1ccc(CC(=O)Nc2ccc(-c3cn4ccccc4n3)cc2)cc1OC	.	-	-	-	-	-
CCC1CCCCN1CC(C)(C)NS(=O)(=O)c1ccccc1 (centres undefined)	-	.	.	.	.	.
CCOc1cc(/C=C2/SC(=S)N(C)C2=O)ccc1Oc1ccc([N+](=O)[O-])cc1[N+](=O)[O-]	-	.	.	-	63.0	-
CC1=NN(c2ccc(Cl)c(C(=O)O)c2)C(=O)/C1=C\c1ccc(-c2ccc(C(=O)O)cc2)o1	-	.	.	.	-	-
SMILES	Insulin prom up	bCat KO growth	PTEN del growth	Insulin prom inh	L major viab	Autophagy HCS
CC1(C)C2CC=C(/C=N/NC(=S)Nc3cccnc3)C1C2 (centres undefined)	-	.	.	.	97.4	-
COc1ccc(NC(=O)c2ccc(C(=O)c3ccccc3)o2)cc1	-	-	-	90.0	-	-
CCCOc1ccc(CCC(=O)N/N=C/c2ccc([N+](=O)[O-])o2)cc1	-	.	.	.	.	.
CCOC(=O)c1cnn2c1[nH]c(=O)c1ccccc12	-	-	-	-	-	-
Cc1n[nH]c(C)c1S(=O)(=O)N1CCCC(C(=O)N2CCc3ccccc32)C1 (centres undefined)	-	-	-	.	-	-
CC(=O)Nc1ccc(S(=O)(=O)N(C)Cc2ccccc2)cc1	-	.	.	-	-	-
CCc1ccc(-n2c(SCc3c(C)noc3C)nnc2-c2ccncc2)cc1	-	-	-	-	72.0	-
O=C(O)c1cccc2c1C(=O)c1ccccc1C2=O	-	.	.	.	-	+
COc1ccc(NC(=O)Cn2nnc(-c3ccccc3NC(=O)c3cccs3)n2)cc1	-	-	-	-	-	-
CS(=O)(=O)N1CCN(c2ccc([N+](=O)[O-])c(NCc3ccc(Cl)cc3)c2)CC1	-	2.2	-	-	-	-
CSc1nc(-c2ccc(C)cc2)nc(C(Cl)Cl)n1	.	1.1	1.1	-	-	-
CCOC(=O)CC(NC(=O)Cn1nnc(-c2ccccc2)n1)c1ccc(OC)cc1 (centres undefined)	-	.	.	-	-	-
O=S(=O)(NCC1CCCO1)c1ccc(-c2ccc(Cl)cc2)cc1 (centres undefined)	-	.	.	.	-	+
COCCCn1c(SCC(=O)Nc2ccc(C(=O)OC)cc2)nc2ccccc2c1=O	-	-	-	.	89.4	-
COc1ccc2c(c1)nc(N)n2Cc1ccccc1	.	-	-	.	64	-
Cc1ccc(-n2c(NN)nc3ccccc3c2=O)c(C)c1	-	-	-	-	-	-
O=[N+]([O-])c1ccc(CN2CCOCCOCCN(Cc3ccc([N+](=O)[O-])cc3)CCOCC2)cc1	-	-	-	-	80	-
CCC(=O)c1ccc(OCC(O)Cn2nnc3ccccc32)cc1 (centres undefined)	-	.	.	-	-	-
N/C(=N\OC(=O)c1ccccc1Cl)c1ccccc1	-	-	-	-	-	-
COc1ccc(-c2nc3ccccc3n2Cc2ccccc2)cc1	-	-	-	-	53	-
O=C(NCCc1c[nH]c2ccccc12)/C(=C\c1cccnc1)NC(=O)c1cccs1	-	-	-	-	-	-
Cn1c(SCc2ccc(F)cc2)nnc1-c1cccs1	-	-	-	70.6	-	-
CCC1(C)Cc2nc3[nH]c(=S)n(-c4ccccc4C)c(=O)c3cc2CO1 (centres undefined)	-	.	.	.	.	.
Clc1ccc(-c2nnc(-c3ccc(Br)cc3)c(N3CCSCC3)n2)cc1	-	-	-	.	-	-
CC(NC(=O)C(c1ccccc1)c1ccccc1)C(=O)O (centres undefined)	-	-	-	-	-	-
SMILES	Insulin prom up	bCat KO growth	PTEN del growth	Insulin prom inh	L major viab	Autophagy HCS
C1CCC(n2nnnc2CN2CCN(C3CCCC3)CC2)CC1	-	-	-	.	89.6	-
COc1ccc(-n2c(-c3ccc(Br)cc3)c[n+]3c2SC(C)C3)cc1 (centres undefined)	?	.	.	-	100	-
CN1CCC(OC(=O)c2cccc(Br)c2)CC1	.	-	-	-	93.1	-
Cc1nn(-c2ccccn2)c2nc(-c3cccs3)cc(C(=O)N3CCOCC3)c12	-	-	-	-	84	-
CC1(C)Cc2c(c(N3CCOCC3)nc3sc4c(N5CCOCC5)nnnc4c23)CS1	-	-	-	.	-	-
Fc1ccc(NC(=S)NC2CC3CCC(C2)N3Cc2ccco2)cc1 (centres undefined)	-	.	.	.	82	-
N#C/C(=N\Nc1ccc(F)cc1)C(=N)N1CCCCCC1	.	.	.	-	-	-
O=C(CCC(=O)c1cccs1)NC(c1ccccc1)c1ccccc1	-	-	-	-	-	-
